# Results taken from PubChem BioAssay (NCI).
# About 79,000 compounds went through this panel and 15% of them were active in at least one assay; those are over-represented in the sample as a whole. A number with no mark means an inactive call. The source made the active and inactive calls. No stated cut-off is given here; in the data, active means growth inhibition above about 70%; inactive means the rest.
# Columns and labels:
# [1] = NCI Yeast Anticancer Drug Screen. Data for the rad50 strain (AID 155);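 further: 0% = growth of vehicle-only cultures of the same strain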; conditions: S. cerevisiae rad50 strain growth inhibition, hits give high values
# Summary of the method: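 Inhibition values express reduced yeast growth in compound-treated cultures relative to vehicle-treated controls.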
# [2] = NCI Yeast Anticancer Drug Screen. Data for the mec2-1 strain (AID 157); conditions: S. cerevisiae mec2-1 strain, hits give high values
# Summary of the method: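 Using mec2-1 yeast: add compound, measure growth, express inhibition versus vehicle-treated cultures.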
# [3] = NCI Yeast Anticancer Drug Screen. Data for the sgs1 mgt1 strain (AID 161);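 further: 0% = growth of cultures given vehicle only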; conditions: S. cerevisiae sgs1 mgt1 strain, hits give high values
# Summary of the method: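 Compounds are added to genetically altered yeast, and growth is compared with cultures given vehicle alone to give percent inhibition.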
# [4] = NCI Yeast Anticancer Drug Screen. Data for the cln2 rad14 strain (AID 165);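 further: 0% = growth equal to vehicle treated cultures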; conditions: S. cerevisiae cln2 rad14 strain, hits give high values
# Summary of the method: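 Yeast strain cln2 rad14, bearing defects in cell cycle control and DNA repair, serves as the test system; values reflect growth inhibition compared with vehicle.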
# [5] = NCI Yeast Anticancer Drug Screen. Data for the bub3 strain (AID 167); conditions: S. cerevisiae bub3 mutant strain, hits give high values
# Summary of the method: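 Steps: expose the mutant yeast strain to compound; grow alongside vehicle-treated cultures; measure growth; express inhibition against the vehicle cultures.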
# [6] = NCI Yeast Anticancer Drug Screen. Data for the mlh1 rad18 strain (AID 175); conditions: S. cerevisiae mlh1 rad18 strain growth inhibition, hits give high values
# Summary of the method: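 Steps: expose repair-defective yeast to compound; measure growth; express inhibition against vehicle-treated controls.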
# [7] = at 5.0 µM (retest, dose inferred, filed as 0.5)
# [8] = at 50.0 µM (retest, dose inferred, filed as 5.0)
Structure (SMILES),"growth inhibition [1, 7]","growth inhibition [1, 8]",growth inhibition ([1]; at 50.0 µM),"growth inhibition [2, 7]","growth inhibition [2, 8]",growth inhibition ([2]; at 50.0 µM),"growth inhibition [3, 7]","growth inhibition [3, 8]",growth inhibition ([3]; at 50.0 µM),"growth inhibition [4, 7]","growth inhibition [4, 8]",growth inhibition ([4]; at 50.0 µM),"growth inhibition [5, 7]","growth inhibition [5, 8]",growth inhibition ([5]; at 50.0 µM),"growth inhibition [6, 7]","growth inhibition [6, 8]",growth inhibition ([6]; at 50.0 µM)
CC(=O)NC1CCCCC1CC1CCCCC1 (configuration not stated),-146%,-23%,19.2%,-48%,-44%,20.1%,-63%,-32%,35.8%,-57%,-52%,79.2% (active),-68%,-49%,24%,-125%,-138%,16.9%
CCOc1nc(N)nc(C)c1N=Nc1ccc(Cl)cc1,16%,76% (active),95.5% (active),4%,58%,67.7%,14%,75% (active),91.9% (active),-5%,35%,74.8% (active),-1%,19%,97.3% (active),25%,88% (active),89.6% (active)
Cc1ccc(S(=O)(=O)CC2(Br)Cc3ccccc3C2=O)cc1 (configuration not stated),79% (active),99% (active),97.3% (active),76% (active),99% (active),98.8% (active),86% (active),99% (active),99.1% (active),24%,99% (active),98.2% (active),85% (active),99% (active),99% (active),75% (active),98% (active),98.5% (active)
C=C(CS(=O)(=O)c1ccccc1)[P+](c1ccccc1)(c1ccccc1)c1ccccc1,0%,95% (active),29.2%,-6%,92% (active),37.5%,-6%,95% (active),34.4%,-1%,81% (active),28.5%,-3%,88% (active),2.15%,-2%,92% (active),67.5%
[O-][n+]1ccc(Br)c(/C=C/c2ccccc2)c1,0%,20%,24.1%,-5%,32%,18.1%,-2%,23%,20%,0%,9%,2.3%,-5%,9%,24.6%,2%,79% (active),56.1%
COC1=CC(=O)c2ncc(Cl)cc2C1=O,-4%,97% (active),96% (active),-2%,92% (active),95.5% (active),-9%,89% (active),93.2% (active),-10%,96% (active),97.3% (active),-40%,88% (active),83.5% (active),28%,97% (active),98.3% (active)
CSC(=Nc1ccccc1)/N=C(\SCc1ccccc1)N(C)C,45%,98% (active),99.3% (active),26%,45%,99.7% (active),27%,99% (active),99.2% (active),13%,99% (active),98.8% (active),-30%,99% (active),99.5% (active),44%,99% (active),99.3% (active)
NCCCCC(N)C(=O)Nc1ccc2ccccc2c1 (configuration not stated),-1%,91% (active),99% (active),-41%,37%,99% (active),0%,75% (active),99.2% (active),1%,24%,82.8% (active),-9%,71% (active),99.3% (active),0%,83% (active),99% (active)
COc1ccccc1/C=C1\Sc2scc(-c3ccc(O)c(O)c3)[n+]2C1=O,-5%,99% (active),98.9% (active),-8%,99% (active),98.9% (active),-11%,99% (active),99.3% (active),-7%,99% (active),97.2% (active),-14%,99% (active),98.8% (active),7%,99% (active),99% (active)
